High-throughput results: PubChem BioAssay, National Center for Advancing Translational Sciences (NCATS)
VDR inhibitor = blocks the human vitamin D receptor; Potency, µM, hits mostly inhibitors; 0.93% of 400,000 active; VDR-SRC2-3 peptide fluorescence polarization, 2 h; P11473
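Measured by FP: displacement of SRC2-3 coactivator peptide from VDR by library compounds, following a two-hour ambient incubation.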
PLK1 PBD block = inhibitors of human PLK1 polo-box domain binding; Plk1 PBD binding of FITC phosphopeptide, fluorescence polarization; Potency, µM, actives largely listed as inhibitors; 2.8% of 360,000 active; AID 720504; note: series mostly up to about 57 µM; nearly all actives have a fitted effect of over 65% in size
Target sequence (P53350 whole entry, looked up, the tested form may be a part): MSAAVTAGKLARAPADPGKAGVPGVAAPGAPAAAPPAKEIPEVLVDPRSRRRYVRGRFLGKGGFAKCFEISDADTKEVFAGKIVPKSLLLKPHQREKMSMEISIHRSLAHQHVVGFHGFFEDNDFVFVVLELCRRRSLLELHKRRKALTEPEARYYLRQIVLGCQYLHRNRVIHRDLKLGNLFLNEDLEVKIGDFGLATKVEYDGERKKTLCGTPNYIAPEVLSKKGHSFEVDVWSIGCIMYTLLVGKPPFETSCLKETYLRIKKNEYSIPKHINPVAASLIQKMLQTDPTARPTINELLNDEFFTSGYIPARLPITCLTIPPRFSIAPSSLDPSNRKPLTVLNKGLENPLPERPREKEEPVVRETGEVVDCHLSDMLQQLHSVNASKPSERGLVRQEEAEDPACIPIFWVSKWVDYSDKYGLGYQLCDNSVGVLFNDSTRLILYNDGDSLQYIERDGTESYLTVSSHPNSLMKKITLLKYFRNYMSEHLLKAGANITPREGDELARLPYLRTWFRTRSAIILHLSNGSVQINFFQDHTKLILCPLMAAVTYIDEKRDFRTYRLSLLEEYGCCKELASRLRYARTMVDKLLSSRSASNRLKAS
PTAP TSG101 blk = blocks PTAP/TSG101 interaction to inhibit HIV-1 budding; Q99816; Fluorescence polarization, FITC-PTAP peptide / Tsg101 binding; Potency, µM (top dose mostly 115 µM), most hits filed as inhibitors; 340,000 tested, under 10 active; AID 493005; active = well fitted inhibition curve with a large enough effect in the main read-out, with a control signal flat, not every such curve was filed as active; inconclusive = small, poorly fitted or top-dose-only effect, or effect the other way, or a change in a side signal; inactive = no such curve, though single readings can be large or run the other way
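Compounds were pin-transferred onto Tsg101 binding domain (10 uM final) in HEPES pH 7.5 buffer, then FITC-PTAP peptide was added at 50 nM final. After 20 min at RT, polarization reported peptide displacement across a qHTS concentration series.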
TSHR antag = antagonists of human thyroid stimulating hormone receptor. TSHR-expressing cells, TSH-stimulated cAMP HTRF, 2 h; active compounds read low. AID 504810. activity change, negative = inhibition, % at 11.5 µM. 0.2% of 330,000 active;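 active = activity change below a set negative limit, meaning inhibition stronger than a set level, cut at about -70% in these data; inconclusive = activity change between two set negative limits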
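Read-out is FRET at 665 nm (cryptate excitation 337 nm) from a cryptate-tagged anti-cAMP antibody, competed by cell cAMP against cAMP-d2. Compounds are tested on freshly harvested TSHR cells challenged with 4nM TSH (EC80) for 2 hours at 37 deg C.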
uPA surface inh = blocks generation of uPA at the cell surface. Potency, µM (top dose mostly 38.3 µM), actives largely listed as inhibitors. cell surface uPA generation assay, qHTS. 0.31% of 330,000 active. AID 540303; active = well fitted inhibition curve with a large enough effect; inconclusive = small, poorly fitted or top-dose-only effect; inactive = no such curve, though single readings can be large or run the other way; tested in mouse RAW 264.7 cells; note: nearly all actives have a fitted effect of over 55% in size
Numbers stand for hits; . = inactive; ? = inconclusive; / = not tested or not shown. In the library only some 3.1% were active in any assay of this set; here they are far more common. Unless noted, calls come from the whole dose curve; as a rule, active = well fitted curve in the direction sought with a large enough effect; inconclusive = small, poorly fitted or top-dose-only effect, or another doubt; inactive = no such curve, though single readings can be large; an effect the other way counts as inactive or inconclusive.

SMILES	VDR inhibitor	PLK1 PBD block	PTAP TSG101 blk	TSHR antag	uPA surface inh
O=C(/C=C/Sc1ccc(C(F)(F)F)cn1)c1ccccc1	79µM	.	.	.	.
COc1ccc(/C=C2\SC(=S)N(CCCCCC(=O)Nc3cc(C)on3)C2=O)cc1OC	.	.	/	.	.
CCOc1ccccc1NC(=O)CSc1nccn1-c1cccc(C)c1	.	/	/	/	/
Cc1ccc(S(=O)(=O)NC[C@H]2O[C@@H](n3ccc(N)nc3=O)[C@H](O)[C@@H]2O)s1	/	.	/	/	/
COc1cc(OC)c2c(C)c(CC(=O)NCCc3ccccc3OC)c(=O)oc2c1	.	/	/	/	/
CCN(Cc1ccncc1)Cc1c(O)ccc2ccccc12	.	2.7µM	.	.	.
COc1cc(C(=O)OCc2cc(=O)oc3c(C)c(C)ccc23)ccc1OC(F)F	?	23.8µM	.	.	/
CCCCOc1ccc(CSC2=NCCN2)cc1[N+](=O)[O-]	.	.	.	.	6.3µM
COc1cc2nc(CN(C)Cc3ccc(C(C)(C)C)cc3)[nH]c(=O)c2cc1OC	.	.	.	.	3.5µM
CCOc1ccccc1CN1CCC(O)CC1	.	.	.	.	.
COc1ccc2c(c1)C(CC(C)=O)N(c1ccc(-c3cccnc3)cc1)C(c1ccsc1)=C2 (centres undefined)	/	.	/	/	/
O=C(c1cc(-c2ccco2)nn1-c1cccc(Cl)c1)N1CCCCC1	?	27µM	.	.	.
N#C/C(=C\c1c(Oc2ccc(Br)cc2)nc2ccccn2c1=O)c1nc2ccccc2s1	40µM	/	/	/	/
Cc1ccc2c(c1)C(=O)C(=O)N2Cc1ccccc1	79µM	.	.	.	.
Cc1ccccc1-c1cc(-c2ccccc2O)n[nH]1	.	3.36µM	.	.	.
COc1cc(/C=C/C(=O)NC2CCCCC2)cc(OC)c1OC	?	26.7µM	.	.	.
CCS(=O)(=O)c1nc(S(=O)(=O)c2ccc(Cl)cc2)c(NCc2ccc(Cl)cc2)s1	.	/	/	/	/
O=C(c1ccc2c(c1)N(Cc1ccccc1F)C(=O)c1ccccc1S2=O)N1CCCCC1 (centres undefined)	.	/	/	/	/
CC(C)c1ccc(OCC(=O)NCCO)cc1	?	26.7µM	.	.	.
O=C(c1ccc2c(c1)N(Cc1ccccc1Cl)C(=O)c1ccccc1S2)N1CCCC1	.	/	/	/	/
Cc1nc(-c2ccccc2)cc(N2CCCC2)n1	.	.	.	.	/
Cc1cccc(-c2nsc(SCC(=O)NCc3ccco3)n2)c1	.	21.2µM	.	.	.
NS(=O)(=O)c1ccc(CNC(=O)CCCSc2ccccc2)cc1	.	30µM	.	.	/
O=S(=O)(O)c1cccc2cccc(Nc3ccccc3)c12	?	15µM	.	/	?
CCc1nnc(NC(=O)c2nc(S(=O)(=O)Cc3ccc(C)cc3)ncc2Cl)s1	22µM	24µM	.	.	.
SMILES	VDR inhibitor	PLK1 PBD block	PTAP TSG101 blk	TSHR antag	uPA surface inh
O=C(CCN1C(=O)C2C3C=CC(C3)C2C1=O)N1CCN(c2ccc([N+](=O)[O-])cc2)CC1 (centres undefined)	.	.	.	.	.
COc1ccc(Cl)cc1NC(=O)c1cnc2sc(N3CCOCC3)nn2c1=O	.	/	/	/	/
Fc1ccc(CN(C2=NCCN2)c2c(Cl)cccc2Cl)cc1	.	/	/	.	/
C=CCNc1nnc(SC2CC(=O)N(c3ccc(OCCC)cc3)C2=O)s1 (centres undefined)	.	21.2µM	.	.	.
O=C(Nc1ccc(OCc2ccccc2)cc1)c1ccccc1	?	.	.	.	.
O=Cc1c(OCc2ccccc2)ccc2ccccc12	?	16.8µM	.	.	.
Cc1ccc2c(c1)C(=O)C(=O)N2Cc1ccc(F)cc1	?	?	.	.	.
S=C(NCc1ccccc1)N1CCn2cccc2C1c1ccncc1 (centres undefined)	.	17µM	.	.	.
CCOC(=O)C1CCN(C(=O)Nc2ccc3nc(-c4ccco4)c(-c4ccco4)nc3c2)CC1	?	12µM	.	.	.
COc1ccc(NC(=O)N2CCC(CN3CCCC3)CC2)c(OC)c1	.	/	/	/	/
